# High-throughput results (PubChem BioAssay)
# A selection: hits, their analogues and other compounds. The true share with any hit is near 1.6%.
# HttQ103 aggreg = qHTS Multiplex Assay to Identify Dual Action Probes in a Cell Model of Huntington: Aggregate Formation (GFP); hit rate 1.1% among 220,000; PC12 HttQ103-GFP aggregates, Acumen cytometry, 40 h; Potency, µM (top dose mostly 46.1 µM), most hits filed as inhibitors; AID 1688, 2009; further: nearly all actives have a fitted effect of over 60% in size
#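 Read-out: GFP aggregate count by laser scanning cytometer (488 nm excitation, 500-530 nm emission, 1–25 µm objects >6 SD above background). Cells: PC12, inducible HTTex1-Q103-GFP, 100 nM tebufenozide; compounds titrated.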
# IMPase Li cell = qHTS Assay for Identifying the Cell-Membrane Permeable IMPase Inhibitors: Potentiation with Lithium. CHO-M1 cells, IP1 TR-FRET (IP-One), carbachol + lithium. Potency, µM (titrated, usually from 59.4 µM), most hits filed as inhibitors. hit rate 0.35% among 210,000;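 further: IP1 builds up when IMPase is blocked and the TR-FRET signal falls; nearly all actives have a fitted effect of over 50% in size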
#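 IP1 accumulation measured by competitive TR-FRET in lysed CHO-M1 cells after 30 min compound exposure at 37C, with a small lithium addition to potentiate weak responses. Hill-equation AC50 from ratio and donor-channel data.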
# HTT ATP protect = qHTS Multiplex Assay to Identify Dual Action Probes in a Cell Model of Huntington: Cytoprotection (ATP); Potency, µM (top dose mostly 56.4 µM), usual class: activators; hit rate 0.14% among 230,000; AID 1471, 2008; PC12 HTT-Q103 induced, cytoprotection, ATP luminescence, 40 h; further: nearly all actives have a fitted effect of over 45% in size
#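 Compounds were screened for protection of PC12 cells against cell death after tebufenozide induction (100 nM final) of mutant Huntingtin exon 1 (Q103) fused to GFP.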
# NPSR antag = qHTS Assay for Antagonists of the Neuropeptide S Receptor: cAMP Signal Transduction | CHO-NPSR cells, cAMP TR-FRET, antagonist mode | Potency, µM (titrated, usually from 38.3 µM), most hits filed as inhibitors | hit rate 1% among 220,000 | AID 1461, 2008; further: nearly all actives have a fitted effect of over 50% in size
# Target sequence (Q6W5P4 whole entry, looked up): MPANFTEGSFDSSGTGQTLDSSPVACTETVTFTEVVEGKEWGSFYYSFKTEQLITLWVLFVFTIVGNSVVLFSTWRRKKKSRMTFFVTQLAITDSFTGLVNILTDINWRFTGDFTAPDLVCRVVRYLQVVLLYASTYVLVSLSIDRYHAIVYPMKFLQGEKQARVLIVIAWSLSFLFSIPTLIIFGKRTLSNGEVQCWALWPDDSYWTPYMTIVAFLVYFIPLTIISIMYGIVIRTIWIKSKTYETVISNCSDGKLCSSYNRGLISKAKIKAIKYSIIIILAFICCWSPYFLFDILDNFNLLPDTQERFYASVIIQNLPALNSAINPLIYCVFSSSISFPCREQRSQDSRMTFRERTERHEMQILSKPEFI
# LMNA splice mod = qHTS Assay for Modulators of Lamin A Splicing; hit rate 0.01% among 200,000; Potency, µM (top dose mostly 46.1 µM), most hits filed as inhibitors; HeLa LMNA splicing GFP/RFP minigene ratio, 48 h; active means well fitted inhibition curve with a large enough effect in the signal ratio, with a control signal flat, not every such curve was filed as active; inconclusive means small, poorly fitted or top-dose-only effect, or effect the other way, or a change in a side signal; the % refers to the signal ratio
#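 Read-out is the ratio of GFP to DsRed2 object intensity, acquired by 488 nm laser-scanning cytometry on HeLa lamin A-EGFP minigene reporter cells. Compound incubation 48 hrs at 37 °C in Opti-MEM with 2% FBS; DMSO 0.5% final.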
# IMPase cell inh = qHTS Assay for Identifying the Cell-Membrane Permeable IMPase Inhibitors | Inositol monophosphatase 1 (Rattus norvegicus), P97697 | CHO-M1 cells, IP1 accumulation, HTRF TR-FRET ratio | inhibition (IP1 accumulation), % at 46.1 µM | 120,000 tested, under 10 active | AID 901, 2007; active means well fitted curve in the direction sought with a large enough effect in the signal ratio, not every such curve was filed as active; inconclusive means small, poorly fitted or top-dose-only effect, or a change in a side signal; inactive means no such curve, though single readings can be large or run the other way; the % refers to the signal ratio;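 further: cells stimulated with carbachol in lithium chloride buffer; higher means more IMPase inhibition seen as more IP1 and lower FRET ratio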
# Target sequence (P97697 whole entry, looked up): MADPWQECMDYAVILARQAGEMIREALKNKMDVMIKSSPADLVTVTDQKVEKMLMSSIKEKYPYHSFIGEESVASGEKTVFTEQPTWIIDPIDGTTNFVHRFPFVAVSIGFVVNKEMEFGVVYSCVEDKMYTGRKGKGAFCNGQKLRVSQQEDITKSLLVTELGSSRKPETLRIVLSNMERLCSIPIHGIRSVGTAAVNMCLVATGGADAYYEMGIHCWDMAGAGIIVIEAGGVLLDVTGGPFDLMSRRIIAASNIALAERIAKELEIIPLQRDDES
#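 Measured: the HTRF emission ratio (665/620 nm) plus the 620 nm donor channel, each fitted to the Hill equation to give AC50. Cells were CHO-M1 given compounds up to 46 uM and a 30 min carbachol stimulation at 37C.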
# A number is an active result; - = inactive; ? = inconclusive; . = no result given; [ ] = another dose, or the depositor's remark. Unless noted, the call rests on the fitted dose curve; in most records, active means well fitted curve in the direction sought with a large enough effect; inconclusive means small, poorly fitted or top-dose-only effect, or another doubt; inactive means no such curve, though single readings can be large; an effect the other way counts as inactive or inconclusive.
SMILES,HttQ103 aggreg,IMPase Li cell,HTT ATP protect,NPSR antag,LMNA splice mod,IMPase cell inh
CCCCCCc1cc2cc(C(=O)Nc3ccccc3)c(=O)oc2cc1O,2.2µM,-,-[10 µM],-,-,.
O=[N+]([O-])c1ccc(/C=N/Nc2nc(N3CCCCC3)nc(N3CCCCC3)n2)cc1,-[9.22 µM],-,-[10 µM],?,-,.
COc1ccc(OC)c(CCNC(=O)c2c3c(nc4ccccc24)C(=O)N(C2CCCCC2)C3)c1,.,.,.,.,-,.
CC(NC(=O)c1cccnc1)C(c1cccs1)N1CCN(c2ccccc2F)CC1 (stereo not given),-[9.22 µM],.,-[10 µM],-,.,.
Cc1nc2cnc(OCc3ccccc3)nc2n(Cc2ccc(F)cc2)c1=O,.,-,-,.,.,.
Fc1ccc(NC(=S)NNc2ncc(C(F)(F)F)cc2Cl)c(F)c1,7.94µM,-,-,-,?,.
S=c1[nH]nc(-c2ccc3ccccc3n2)n1-c1cc(Cl)cc(Cl)c1,?,10µM,-[10 µM],-,-,-
COCCn1c(CN2CCN(c3cccc(Cl)c3)CC2)nc2c1c(=O)n(C)c(=O)n2C,20µM,-,-,-,?,-
O=C(CSc1nc2ccsc2c(=O)n1Cc1ccccc1)NCC1CCCO1 (stereo not given),-,-,-,-,.,.
Cc1oc2c(CN(C)C)c(O)ccc2c(=O)c1-c1cscn1,-,-,-[10 µM],-,-,-
Cc1ccc(-c2ccc(C(=O)Nc3cccc(F)c3)o2)c2ccccc12,22.4µM,-,.,-,?,.
COc1cc(NS(=O)(=O)c2ccc(OC)c(C)c2C)c(OC)cc1Cl,-,-,-,20µM,-,-
CC1(C)Cc2c(sc3nc(-c4cccs4)n(N)c(=O)c23)CO1,10µM,-,-,-,?,-
COc1cc(/C=C2\C(=O)ON=C2c2ccccc2)cc(Cl)c1O,-,-,.,7.9µM,-,.
CC(C)(C)OC(=O)NCCc1nnc(S(=O)(=O)Cc2ccc(Cl)cc2Cl)o1,20µM,-,-[0.074 µM],?,?,-
NCCNC(=S)S,.,-,-[10 µM],.,.,.
CCc1ccc(C(=O)COC(=O)c2cc([N+](=O)[O-])ccc2NCCO)cc1,-,-,-[0.074 µM],-,?,.
O=C(O)Cn1c(=O)oc2cc(S(=O)(=O)N3CCOCC3)ccc21,.,.,-,.,.,.
COc1ccc(/C=N/NC(=O)c2ccccc2NC(=O)c2ccco2)c(OC)c1,-[9.22 µM],.,-[10 µM],-,.,.
CCN(CC)c1ccc(-c2nn3c(-c4n[nH]c5c4CCC5)nnc3s2)cc1,12.6µM,-,-,-,?,-
Cc1ccc(NC(=O)CSc2nc(-c3ccco3)cc(C(F)(F)F)n2)c(C)c1,.,.,.,.,.,-
O=C(O)CCCN1C(=O)/C(=C/c2cn(-c3ccccc3)nc2-c2cccs2)SC1=S,?,-,-,3.16µM,.,.
Cc1cnc(C(=O)O)cn1,-,.,-,.,.,.
Cc1cc(C)c(NC(=S)NC(NC(=O)c2ccccc2)C(Cl)(Cl)Cl)c(C)c1 (stereo not given),?,-,-[10 µM],-,?,.
Cc1ccccc1NC(=O)CSc1nc(N)c(C#N)c(-c2cccs2)c1C#N,-,5µM,-[0.074 µM],?,-,?
SMILES,HttQ103 aggreg,IMPase Li cell,HTT ATP protect,NPSR antag,LMNA splice mod,IMPase cell inh
CCC1CCCCN1C(=O)CSc1nc2ccsc2c(=O)n1Cc1ccccc1 (stereo not given),16µM,-,-,?,-,-
Cc1ccc(/C=C2\SC(=S)N(c3cccnc3)C2=O)o1,-[9.22 µM],.,-[10 µM],-,.,.
Cc1cc(OCC(=O)Nc2cc(-c3nn4c(C)nnc4s3)ccc2C)ccc1Cl,-,28.2µM,-,?,-,-
CC(=O)OC[C@@H]1O[C@@H](Oc2cc(OC(C)=O)c3c(=O)cc(-c4ccc(OC(C)=O)c(OC(C)=O)c4)oc3c2)[C@H](OC(C)=O)[C@H](OC(C)=O)[C@@H]1OC(C)=O,.,.,-,.,.,.
CC(=O)NCc1nc2ccccc2n1Cc1ccccc1F,-,-,-,-,-,-
Cc1cc(C)n(-c2nnc(N3CCN(c4ccc(F)cc4)CC3)nn2)n1,11µM,-,-,-,-,.
Cc1ccc(S(=O)(=O)OC[C@@H]2CN3[C@H](c4ccc(Br)cc4)[C@H](C)CC[C@H]3C(=O)O2)cc1,.,.,-[10 µM],.,.,.
O=C1C[C@H]2OCC=C3CN4CC[C@@]5(C(=O)O)[C@H](N1)[C@H]2[C@H]3C[C@H]45,.,.,-[10 µM],.,.,.
CC1CCN(S(=O)(=O)c2ccc3c(c2)C(=NO)c2cc(S(=O)(=O)N4CCC(C)CC4)ccc2-3)CC1,3.2µM,-,-,0.5µM,-,-
CCCCCCCCCCCCCCC/C=C\[C@H](O)[C@@H](NC(=O)CCCCCCCCCCCCC)OC (tested in a mixture with another compound),.,.,-[1.9 µM],.,.,-
Cc1cc(N2C(=O)C(O)=C(C(=O)c3cccs3)C2c2ccc(F)cc2)no1 (stereo not given),-[9.22 µM],.,-[10 µM],?,.,.
O=C(Nc1nc(-c2cccs2)c(C(=O)C(F)(F)F)s1)c1ccccc1,10µM,-,.,-,?,.
Cc1nc2c(c(=O)n1CCC1=CCCCC1)c1nc3ccccc3nc1n2/N=C/c1ccco1,-,-,-[0.074 µM],10µM,-,?
COc1ccc(-c2ccc(C(=O)O)c(=O)[nH]2)cc1,-,3.2µM,-,-,-[9.22 µM],.
N#C[C@@H](Cc1ccc(O)c(O)c1)C(=O)N1CCc2ccccc21,.,.,-[1.9 µM],.,.,-
CCc1cc2ccccc2nc1SCC(=O)Nc1cc(C)on1,-,10µM,-,-,-,-
CCCCC/C=C\C[C@@H](O)/C=C/C=C/C=C/[C@@H](O)CCCC(=O)O,.,-,-,.,.,.
COc1cccc(-c2cc(N(C)Cc3ccco3)ncn2)c1,.,-,-,.,?,.
CCn1c(-c2ccc(N)cc2)nc2ccccc21,-,-,-,-,-,-
Cc1ccccc1Cn1ccc(=NCc2ccccc2)cc1,18µM,-,.,-,?,.
O=C(Nc1nc2nccc(-c3ccccc3)n2n1)c1ccc(F)cc1,-,10µM,-[10 µM],-,?,.
CCCCCCCCC1CO1 (stereo not given),.,-,-,.,.,.
COc1ccc(C(=O)COC(=O)c2ccc(NC(=O)c3ccccc3)cc2)cc1,-,11.2µM,-,-,?,-
COc1ccc(-c2nc(N)c3ncn([C@H]4O[C@@H](CO)[C@@H](O)[C@@H]4O)c3n2)cc1,.,-,-[10 µM],.,.,.
Cn1cnc([N+](=O)[O-])c1S(=O)(=O)c1cccc(Cl)c1,5.6µM,-,.,-,?,.
Cc1ccc2nc(NC(=O)C3CCN(S(=O)(=O)c4cccs4)CC3)sc2c1,-,-,3.55µM,-,-,-
O=C(OCC(=O)N1CCc2ccccc21)c1cncc(Br)c1,?,-,2.24µM,-,?,.
